Our source for the Potency and activation (cAMP increase) values is PubChem BioAssay AID624287 (National Center for Advancing Translational Sciences (NCATS), 2012).

Screen size: about 340,000 compounds; about 420 (0.12%) were called active. About 10% were inconclusive and are not listed. What follows is part of a selection rich in actives, with near analogues and random picks from the rest. Where a call stands in place of a potency, no number is given. Unmarked numbers belong to inactive results. The call rests on the fitted dose curve; in most records, active means well fitted activation curve with a large enough effect; inconclusive means small, poorly fitted or top-dose-only effect, or another doubt; inactive means no such curve, though single readings can be large or run the other way; cell line not stated here.
Potency means the concentration at half of the fitted maximal effect.

The nature of the assay: qHTS for Agonist of gsp, the Etiologic Mutation Responsible for Fibrous Dysplasia/McCune-Albright Syndrome: qHTS. Further: nearly all actives have a fitted effect of over 60% in size.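 On activation (cAMP increase): phosphodiesterase inhibitor Ro 20-1724 added with compounds to block cAMP breakdown.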 The following applies: gsp mutant cells, cAMP HTRF, 30 min; series mostly up to 76.9 µM. From the text: McCune-Albright syndrome (MAS) is a rare disease caused by somatic mutations in Gsgsp), a widely expressed protein central in signal transduction from G-coupled protein receptors (GPCRs). The disease symptoms are diverse, owing to the fact that the patients are mosaics with varying degrees of tissue involvement. Greater than 90% of the mutations in Gs in MAS occur at the R201 position and are equally divided between R201H and R201C. The R201 residue is central in the intrinsic GTPase activity of Gs and the H and C mutations lead to loss of, or impairment of, the GTPase activity. The intrinsic GTPase activity is necessary to terminate the interaction between Gs and adenylate cyclase, and to terminate the cAMP-mediated signaling of the given GPCR pathway. Thus, these activating mutations lead to ligand-independent activation of GPCR pathways. The tissue phenotype is determined by the role of Gs in the function of a given cell, and excess Gs/cAMP signaling in that cell. For example, pituitary somatotrophs overproduce growth hormone in a growth hormone releasing hormone-independent fashion, and gigantism/acromegaly ensues. Skeletal stem cells in the bone marrow behave as if they are under constant parathyroid hormone stimulation and fail to differentiate into osteoblasts and osteocytes, and proliferate as immature osteogenic cells and lead to the marrow fibrosis of fibrous dysplasia of bone. The goal of this project is to identify molecules with stimulatory activity at gsp mutations that will not only allow for in-depth study of the underlying molecular and cellular pathophysiology, but also serve as compounds from which drugs to treat FD/MAS can be developed NIH Chemical Genomics Center [NCGC] NIH Molecular Libraries Probe Centers Network [MLPCN] MLPCN Grant: IRP-FT-DE-2011-01 Assay Submitter (PI): Michael Collins, NIDCR
1.#Seed 2000 cells/well in 6 ul DMEM 10% FBS, 1% Pen/Strep, 0.5 mg/ml G418 2.#Incubate 16-24 hr at 37C, 5% CO2, 95% humidity 3.#Aspirate leaving 1 ul residual volume 4.#Dispense 5 ul/well DPBS + 1 mM CaCl2, 0.5 mM MgCl2, 0.05% BSA, 0.005% Tween 20 5.#Aspirate leaving 2 ul residual volume 6.#Dispense 23 nl/well compounds in DMSO 7.#Dispense 1 ul/well 300 uM Ro-20174 in DMEM 10% FBS 8.#Incubate 30 min at 37C, 5% CO2, 95% humidity 9.#Dispense 1.5 ul/well HTRF reagent: cAMP-d2 in lysis buffer 10.#Dispense 1.5 ul/well HTRF reagent: anti-cAMP antibody-K in lysis buffer 11.#Incubate 30 min at room temperature 12.#Detect HTRF signal using EnVision plate reader
`CCOC(=O)c1cc(-c2sc(NC(=O)c3ccccc3)nc2C)n(Cc2ccccc2)n1`: the Potency entry is “inactive”.

In the case of `CC1CCCC(NC(=O)COC(=O)c2ccccc2C(=O)N(C)C2CCCCC2)C1C` (configuration not stated), the Potency result was “inactive”.

As to `Cc1cc(C)c2c(=O)n3c(nc2c1)C(CC(C)C)NC(=O)c1cc2ccccc2cc1-3` (configuration not stated), the Potency result was “inactive”.

For `CCN(CC)C(=O)c1sc2nc(-c3ccccc3)ccc2c1N`, the activation (cAMP increase) is -3.88% [at 15.4 µM].

Take `O=C(NC(=S)Nc1ccccc1C(=O)O)c1ccc(-c2ccc(Br)cc2)o1`: the Potency was 14.1 µM (active).

Consider `Cc1ccc(C(=O)NC(C)C(c2cccs2)N2CCOCC2)cc1C` (configuration not stated), for which the Potency entry was “inactive”.

For `CCOc1ccc(S(=O)(=O)NCCC(=O)NNC(=O)c2ccc(F)cc2)cc1`, the Potency result was “inactive”.

Turning to `Cc1csc(SCC(=O)Nc2ccc(C)c(S(=O)(=O)N(C)C)c2)n1`, the Potency result is “inactive”.

For the compound `CNC(=O)C1CN(C(=O)c2cccc(S(=O)(=O)N3CCc4ccccc43)c2)c2ccccc2O1` (configuration not stated), the Potency result was “inactive”.

As to `O=C(OCc1ccccc1)N1CCC2CC1c1cc(N3CCN(S(=O)(=O)c4cc(Cl)cc(Cl)c4)CC3)ccc12` (configuration not stated), the Potency entry was “inactive”.

Consider `COc1ccc([C@H]2N[C@]3(CCCN(Cc4ccco4)C3=O)[C@H]3C(=O)N(C)C(=O)[C@@H]23)cc1`, for which the Potency entry was “inactive”.

Regarding `CC(C)CCOc1ccc(C(=O)Nc2cc(S(=O)(=O)N3CCOCC3)ccc2N2CCOCC2)cc1`, the Potency entry was “inactive”.

On to `Cc1ccccc1-c1ccc2c(c1)O[C@@H](CN(C)Cc1ccc(C(=O)O)cc1)[C@@H](C)CN([C@H](C)CO)S2(=O)=O`, for which the Potency result is “inactive”.

As to `CCc1cc(C(=O)N(CC)CC(=O)Nc2c(F)cccc2F)sc1C`, the Potency result was “inactive”.

Regarding `COc1cccc(-n2c(=S)[nH]c3c(oc4ccccc43)c2=O)c1`, the Potency is 15.8 µM (active).

Take `NC(CSC(c1ccccc1)(c1ccccc1)c1ccc(-c2ccccc2)cc1)C(=O)O` (configuration not stated): the Potency entry is “inactive”.

Take `CS(=O)(=O)c1sc2nc(-c3ccccc3)cc(-c3ccccc3)c2c1N`: the Potency was 7.08 µM (active).

`CN(C)C(CNC(=O)c1cc(Br)c(Br)s1)c1ccco1` (configuration not stated): the Potency result was “inactive”.

In the case of `CCc1cccc(CC)c1N1C(=O)CC(Sc2ccccc2N)C1=O` (configuration not stated), the Potency result is “inactive”.

As for `O=C1C(=O)N(CCN2CCOCC2)C(c2cccc(Cl)c2)/C1=C(/O)c1ccc2c(c1)OCO2` (configuration not stated), the Potency was 12.6 µM (active).

As for `CCOC(=O)CNC(=O)CSc1ccc2nnc(-c3cccnc3)n2n1`, the activation (cAMP increase) is 37.7% [at 15.4 µM].

As for `CCN1C(=O)[C@H]2[C@@H](c3ccccc3)N[C@]3(CCCN(Cc4ccc(C)cc4)C3=O)[C@H]2C1=O`, the Potency entry is “inactive”.

Take `C/[N+]([O-])=C\c1ccc([N+](=O)[O-])o1`: the Potency is 28.2 µM (active).

Turning to `CC(=NNC(N)=O)C1CC2CCC1CC2` (configuration not stated), the Potency entry is “inactive”.

On to `CC1(C)CN(CCc2ccccc2)C(=O)[C@H]1CC(=O)Nc1ccc(Br)cc1`, for which the Potency result is “inactive”.

Turning to `CC1(C)OC(=O)C2=C(CC(c3ccccc3)OC2CCc2ccccc2)O1` (configuration not stated), the Potency entry is “inactive”.

On to `CSc1ncnc2c1ncn2CCCNCC(C)c1ccccc1` (configuration not stated), for which the Potency result was “inactive”.

Consider `O=C(C[C@H]1C[C@H]2c3cc(NS(=O)(=O)c4ccc(F)cc4)ccc3O[C@H]2[C@H](CO)O1)NCc1cc(F)ccc1F`, for which the Potency result was “inactive”.

For the compound `CSc1ncnc2c1ncn2CCCNCC1CCCCC1`, the Potency result was “inactive”.

As for `Cc1ccc(C(=O)N[C@H](C(=O)N2CCN(c3ncccn3)CC2)C(C)C)cc1`, the Potency result was “inactive”.

Consider `COc1ccc(C(C)(C)C)cc1NC(=O)CN(C)C1=NS(=O)(=O)c2ccccc21`, for which the Potency result was “inactive”.

Consider `COc1cccc(/C=C2\SC(=S)N(CCCC(=O)N3CCOCC3)C2=O)c1`, for which the Potency result was “inactive”.

With `CC1=C(C(=O)Nc2cccc(C(=O)NCC(C)c3ccccc3)c2)SCCO1` (configuration not stated), the Potency entry was “inactive”.

For `COc1ccc(C2/C(=C(/O)c3ccc(OC(C)C)cc3)C(=O)C(=O)N2CCCN2CCOCC2)cc1` (configuration not stated), the Potency result is “inactive”.

For the compound `COc1ccc(/C=C2\SC(=S)N(CCC(=O)N3CCOCC3)C2=O)cc1OC`, the Potency result is “inactive”.

In the case of `O=C(NCCS(=O)(=O)N1CCN(c2ccccc2)CC1)c1cc(=O)c2ccccc2o1`, the Potency result is “inactive”.

Take `CC(Sc1cccc[n+]1[O-])C(=O)Nc1cccc(S(=O)(=O)N2CCOCC2)c1` (configuration not stated): the activation (cAMP increase) was 27.2% [at 15.4 µM].

With `C[C@@H]1CN([C@@H](C)CO)C(=O)c2cc(NS(C)(=O)=O)ccc2O[C@@H](C)CCCCO[C@H]1CN(C)C(=O)Nc1ccc2c(c1)OCO2`, the Potency entry is “inactive”.

For the compound `COc1ccc(-c2c3c(=O)n(C)c(=O)n(C)c3cn2NC(C)=O)cc1`, the Potency result is “inactive”.

In the case of `O=C(NCc1ccccc1)C1CNCC(C(=O)NCc2ccccc2)C1` (configuration not stated), the Potency entry was “inactive”.

For `CC(=O)Nc1ccc(C=Cc2ccc([N+](=O)[O-])cc2)cc1`, the Potency entry was “inactive”.

Turning to `Cn1c(CCN2CCN(c3ccccn3)CC2)nc2cc(NS(=O)(=O)c3ccc(F)cc3)ccc21`, the Potency entry was “inactive”.

On to `CCN(Cc1ccncc1)C(=S)Nc1ccccc1C`, for which the Potency entry was “inactive”.

On to `CCN(CC)C(=O)C1=C(C)N(Cc2ccc(OC)cc2)C(=O)C(CC(=O)NCCCCc2ccccc2)C1` (configuration not stated), for which the Potency entry is “inactive”.

As to `CC(=O)Nc1ccc2c3c(ccc([N+](=O)[O-])c13)CC2`, the Potency result was “inactive”.

For the compound `CC1CC(NC(=S)N(C)C)CC(C)(C)C1` (configuration not stated), the Potency result is “inactive”.

As to `Cc1ccc(S(=O)(=O)N(CCc2ccccc2)c2ccc3c(c2)C2CC3CCN2C(=O)OCc2ccccc2)cc1` (configuration not stated), the Potency entry is “inactive”.
